# Laboratory results from article PMC5540273 (PLoS ONE, 2017).
# Where “and” joins values, the source holds several entries; their conditions need not be identical. Equal values may be shown once. Read-outs that look alike come from different tables or passages of the source.
# Tests used:
# PIP5K2C = tested on: T1, PIP5K2C; details: concentration: 1 μM, replicates: in singlicate, n = 1
# T1 construct: gene PIP4K2C
# PKAC-alpha = tested on: T2, PKAC-alpha; details: concentration: 1 μM, replicates: in singlicate, n = 1
# T2 construct: gene PRKACA
# PKAC-beta = tested on: T3, PKAC-beta; details: concentration: 1 μM, replicates: in singlicate, n = 1
# T3 construct: gene PRKACB
# PKMYT1 = details: concentration: 1 μM, replicates: in singlicate; n = 1
# PKN1 = details: concentration: 1 μM, replicates: in singlicate, n = 1
# PKN2 = details: concentration: 1 μM, replicates: in singlicate, n = 1
# PLK1 = details: concentration: 1 μM, replicates: in singlicate, n = 1
# PLK2 = details: concentration: 1 μM, replicates: in singlicate, n = 1
# PLK3 = details: concentration: 1 μM, replicates: in singlicate, n = 1
# PLK4 = details: concentration: 1 μM, replicates: in singlicate, n = 1
# PRKCD = details: concentration: 1 μM, replicates: in singlicate, n = 1
# PRKCE = details: concentration: 1 μM, replicates: in singlicate, n = 1
# PRKCH = details: concentration: 1 μM, replicates: in singlicate, n = 1
# PRKCI = details: concentration: 1 μM, replicates: in singlicate, n = 1
# PRKCQ = details: concentration: 1 μM, replicates: in singlicate; n = 1
# PRKD1 = details: concentration: 1 μM, replicates: in singlicate, n = 1
# PRKD2 = details: concentration: 1 μM, replicates: in singlicate, n = 1
# PRKD3 = details: concentration: 1 μM, replicates: in singlicate, n = 1
# PRKG1 = details: concentration: 1 μM, replicates: in singlicate, n = 1
# PRKG2 = details: concentration: 1 μM, replicates: in singlicate, n = 1
# 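Note: KINOMEscan kinase panel screen.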
smiles,measurement,setting,value
CSc1nn2c(=O)cc(N3CCOCC3)nc2n1Cc1cccc(Cl)c1Cl [GSK2347225],%Inh,PIP5K2C,7%
same,%Inh,PKAC-alpha,24%
same,%Inh,PKAC-beta,12%
same,%Inh,PKMYT1,0%
same,%Inh,PKN1,5%
same,%Inh,PKN2,0%
same,%Inh,PLK1,55%
same,%Inh,PLK2,0%
same,%Inh,PLK3,5%
same,%Inh,PLK4,13%
same,%Inh,PRKCD,5%
same,%Inh,PRKCE,6%
same,%Inh,PRKCH,23%
same,%Inh,PRKCI,27%
same,%Inh,PRKCQ,0%
same,%Inh,PRKD1,0%
same,%Inh,PRKD2,8%
same,%Inh,PRKD3,0%
same,%Inh,PRKG1,25%
same,%Inh,PRKG2,0%
COc1ccc(-c2nc3n(c2-c2ccncc2)CCC3)cc1 [SKF-104493],%Inh,PIP5K2C; 1 µM,0% and 9%
same,%Inh,PKAC-alpha; 1 µM,5% and 0%
same,%Inh,PKAC-beta; 1 µM,7% and 0%
same,%Inh,PKMYT1,0%
same,%Inh,PKN1; 1 µM,7% and 0%
same,%Inh,PKN2; 1 µM,23% and 0%
same,%Inh,PLK1; 1 µM,22% and 0%
same,%Inh,PLK2; 1 µM,11% and 0%
same,%Inh,PLK3; 1 µM,1% and 0%
same,%Inh,PLK4; 1 µM,0% and 15%
same,%Inh,PRKCD; 1 µM,0% and 8%
same,%Inh,PRKCE; 1 µM,45% and 8%
same,%Inh,PRKCH; 1 µM,6% and 7%
same,%Inh,PRKCI; 1 µM,0% and 50%
same,%Inh,PRKCQ,0%
same,%Inh,PRKD1; 1 µM,0% and 3%
same,%Inh,PRKD2; 1 µM,2% and 16%
same,%Inh,PRKD3; 1 µM,0% and 27%
same,%Inh,PRKG1; 1 µM,32% and 7%
same,%Inh,PRKG2; 1 µM,1% and 18%
c1ccc(-c2ccc3c(-c4ccnc(Nc5ccc6c(c5)OCCO6)n4)cnn3n2)cc1 [GW818941],%Inh,PIP5K2C,36%
same,%Inh,PKAC-alpha,0%
same,%Inh,PKAC-beta,28%
same,%Inh,PKMYT1,3%
same,%Inh,PKN1,65%
same,%Inh,PKN2,0%
same,%Inh,PLK1,9%
same,%Inh,PLK2,0%
same,%Inh,PLK3,0%
same,%Inh,PLK4,0%
same,%Inh,PRKCD,1%
same,%Inh,PRKCE,0%
same,%Inh,PRKCH,9%
same,%Inh,PRKCI,9%
same,%Inh,PRKCQ,37%
same,%Inh,PRKD1,0%
same,%Inh,PRKD2,18%
same,%Inh,PRKD3,16%
same,%Inh,PRKG1,42%
same,%Inh,PRKG2,0%
CCn1c(-c2ccncc2)nc2cnccc21 [SB-735216],%Inh,PIP5K2C,0%
same,%Inh,PKAC-alpha,0%
same,%Inh,PKAC-beta,3%
same,%Inh,PKMYT1,6%
same,%Inh,PKN1,2%
same,%Inh,PKN2,20%
same,%Inh,PLK1,28%
same,%Inh,PLK2,37%
same,%Inh,PLK3,16%
same,%Inh,PLK4,0%
same,%Inh,PRKCD,0%
same,%Inh,PRKCE,37%
same,%Inh,PRKCH,12%
same,%Inh,PRKCI,46%
same,%Inh,PRKCQ,8%
same,%Inh,PRKD1,0%
same,%Inh,PRKD2,4%
same,%Inh,PRKD3,0%
same,%Inh,PRKG1,2%
same,%Inh,PRKG2,8%
CCC(CC)(CC)n1cnc2c(N)ncnc21 [SKF-97620],%Inh,PIP5K2C,0%
same,%Inh,PKAC-alpha,11%
same,%Inh,PKAC-beta,14%
same,%Inh,PKMYT1,2%
same,%Inh,PKN1,0%
same,%Inh,PKN2,0%
same,%Inh,PLK1,45%
same,%Inh,PLK2,32%
same,%Inh,PLK3,21%
same,%Inh,PLK4,7%
same,%Inh,PRKCD,8%
same,%Inh,PRKCE,47%
same,%Inh,PRKCH,20%
same,%Inh,PRKCI,16%
same,%Inh,PRKCQ,0%
same,%Inh,PRKD1,0%
same,%Inh,PRKD2,8%
same,%Inh,PRKD3,0%
same,%Inh,PRKG1,14%
same,%Inh,PRKG2,3%
CNc1nccc(-c2c(-c3ccc(F)cc3)ncn2C2CCN(C)CC2)n1 [SB-222903],%Inh,PIP5K2C,90%
same,%Inh,PKAC-alpha,1%
same,%Inh,PKAC-beta,17%
same,%Inh,PKMYT1,0%
same,%Inh,PKN1,0%
same,%Inh,PKN2,0%
same,%Inh,PLK1,0%
same,%Inh,PLK2,0%
same,%Inh,PLK3,4%
same,%Inh,PLK4,0%
same,%Inh,PRKCD,10%
same,%Inh,PRKCE,2%
same,%Inh,PRKCH,0%
same,%Inh,PRKCI,0%
same,%Inh,PRKCQ,0%
same,%Inh,PRKD1,0%
same,%Inh,PRKD2,19%
same,%Inh,PRKD3,0%
same,%Inh,PRKG1,14%
same,%Inh,PRKG2,0%
CC(C)(C)c1ccc(-n2cnc3c(N)ncnc32)cc1 [SKF-97263],%Inh,PIP5K2C,27%
same,%Inh,PKAC-alpha,4%
same,%Inh,PKAC-beta,2%
same,%Inh,PKMYT1,3%
same,%Inh,PKN1,39%
same,%Inh,PKN2,11%
same,%Inh,PLK1,7%
same,%Inh,PLK2,0%
same,%Inh,PLK3,0%
same,%Inh,PLK4,0%
same,%Inh,PRKCD,6%
same,%Inh,PRKCE,13%
same,%Inh,PRKCH,29%
same,%Inh,PRKCI,1%
same,%Inh,PRKCQ,15%
same,%Inh,PRKD1,0%
same,%Inh,PRKD2,0%
same,%Inh,PRKD3,55%
same,%Inh,PRKG1,11%
same,%Inh,PRKG2,0%
Clc1cccc(-c2nc(Nc3ccncc3)c3ccccc3n2)c1 [GW873004],%Inh,PIP5K2C,49%
same,%Inh,PKAC-alpha,2%
same,%Inh,PKAC-beta,60%
same,%Inh,PKMYT1,0%
same,%Inh,PKN1,0%
same,%Inh,PKN2,20%
same,%Inh,PLK1,17%
same,%Inh,PLK2,0%
same,%Inh,PLK3,0%
same,%Inh,PLK4,0%
same,%Inh,PRKCD,24%
same,%Inh,PRKCE,16%
same,%Inh,PRKCH,50%
same,%Inh,PRKCI,17%
same,%Inh,PRKCQ,0%
same,%Inh,PRKD1,47%
same,%Inh,PRKD2,45%
same,%Inh,PRKD3,44%
same,%Inh,PRKG1,16%
same,%Inh,PRKG2,7%
CS(=O)(=O)CCNCc1ccc(-c2ccc3ncnc(Nc4ccc(OCc5ccccc5)c(Cl)c4)c3c2)o1.Cl [GW574783],%Inh,PIP5K2C,29%
same,%Inh,PKAC-alpha,4%
same,%Inh,PKAC-beta,16%
same,%Inh,PKMYT1,0%
same,%Inh,PKN1,12%
same,%Inh,PKN2,8%
same,%Inh,PLK1,6%
same,%Inh,PLK2,0%
same,%Inh,PLK3,0%
same,%Inh,PLK4,0%
same,%Inh,PRKCD,0%
same,%Inh,PRKCE,10%
same,%Inh,PRKCH,27%
same,%Inh,PRKCI,13%
same,%Inh,PRKCQ,20%
same,%Inh,PRKD1,4%
same,%Inh,PRKD2,12%
same,%Inh,PRKD3,0%
same,%Inh,PRKG1,0%
same,%Inh,PRKG2,0%
